Source: PubChem (Broad Institute)
Hits are enriched below; roughly 3.2% of the tested compounds scored in any of these assays.
PGC1a acetyl inh = modulators of PGC1a acetylation | U2OS PGC1a acetylation, AlphaScreen anti-acetyl-lysine; with virally co-expressed GCN5 acetyltransferase | inhibition, % at 15.6 µM | 0.17% of 350,000 active;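 active means every replicate shows inhibition of at least 40%; inconclusive means mean inhibition at least 40% but some replicate below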
CaV13 ICDI inh = Disruptors of the CACNA1D IQ motif to Ca2+-dependent inactivation inhibitor domain association, primary screening, Förster resonance energy transfer in intact living … | HEK cells, CFP/YFP FRET ICDI-IQ, plate reader, 10 min; percent FRET-ratio fall versus neutral wells | inhibition, % at 12.3 µM | 0.098% of 340,000 active | AID 743397;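 active means mean replicate inhibition of at least 30% and at least 1% of replicates passing that level; inconclusive means only one of the two criteria is met; inactive means neither criterion is met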
DENV2 CPE rescue = DENV2-induced cell death inhibition. DENV2-infected cells, cytopathic effect rescue, plate reader. CPE inhibition, % at 9.99 µM. 1.7% of 350,000 active. AID 651640; in the data active means CPE inhibition above about 20%, passing the limit was not always enough; inconclusive means no clear call, values can overlap the other calls; tested in BHK-21 cells
GSIS activator = GLuc luminescence reporter in INS-1E cells, primary screen for activators of glucose-dependent secretion of insulin; activation, % at 16.6 µM; INS-1E GLuc reporter insulin secretion, 2-3 h; 0.61% of 370,000 active;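 active means lowest replicate activation of at least 40%, so every replicate reaches that level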
Ecoli rRNA inh = selective bacterial rRNA inhibition in E. coli. E. coli WT GFP vs humanized-ribosome RFP mutants, fluorescence, 24 h; stronger effect = lower value; DMSO median 0, no signal -100. AID 720706. 1.6% of 350,000 active. GFP signal change (wild-type ribosome), % (no concentration beside the values);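 active means significant combined selectivity score with lowered wild-type GFP, culture density cut under 30%, mutant RFP and density less affected; inactive means any of these conditions unmet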
ERAP1 HTS inh = blocks human ERAP1 aminopeptidase activity; Q9NZ08; recombinant ERAP1, Leu-AMC fluorescence, 60 min; inhibition, % at 10.7 µM; 0.15% of 340,000 active; AID 652197;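 active means mean replicate inhibition of at least 30%, or all replicates individually reaching that 30% level; inactive means mean below 30% and not every replicate reaching it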
Target sequence (Q9NZ08 whole entry, looked up): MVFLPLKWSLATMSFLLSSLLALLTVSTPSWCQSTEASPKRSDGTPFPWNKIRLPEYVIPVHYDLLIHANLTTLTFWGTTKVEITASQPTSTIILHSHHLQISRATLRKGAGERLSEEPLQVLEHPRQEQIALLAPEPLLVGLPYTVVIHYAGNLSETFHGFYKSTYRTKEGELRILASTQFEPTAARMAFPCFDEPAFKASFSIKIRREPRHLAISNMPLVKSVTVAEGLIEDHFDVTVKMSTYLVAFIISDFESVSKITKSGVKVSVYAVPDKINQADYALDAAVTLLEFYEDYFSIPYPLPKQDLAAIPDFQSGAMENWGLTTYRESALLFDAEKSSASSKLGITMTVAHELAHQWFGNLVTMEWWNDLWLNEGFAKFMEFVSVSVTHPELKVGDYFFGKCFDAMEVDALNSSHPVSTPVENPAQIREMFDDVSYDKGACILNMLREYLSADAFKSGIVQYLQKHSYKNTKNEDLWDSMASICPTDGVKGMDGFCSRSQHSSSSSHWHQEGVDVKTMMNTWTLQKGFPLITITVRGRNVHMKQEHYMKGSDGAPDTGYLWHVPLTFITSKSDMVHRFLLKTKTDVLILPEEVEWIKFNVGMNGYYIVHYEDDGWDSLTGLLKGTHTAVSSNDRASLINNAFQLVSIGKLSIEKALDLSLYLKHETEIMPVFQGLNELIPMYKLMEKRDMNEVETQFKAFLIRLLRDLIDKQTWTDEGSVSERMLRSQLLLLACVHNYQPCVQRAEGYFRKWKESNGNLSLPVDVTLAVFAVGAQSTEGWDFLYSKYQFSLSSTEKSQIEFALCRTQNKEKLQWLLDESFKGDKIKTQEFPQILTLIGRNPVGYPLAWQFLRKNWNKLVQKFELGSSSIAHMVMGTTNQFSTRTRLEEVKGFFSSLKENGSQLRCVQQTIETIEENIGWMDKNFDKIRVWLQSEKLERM
Each line names hits and unclear results; the compound was inactive in the other large screens; ! = not active in a repeat.

Cc1ccc(S(=O)(=O)NC(=O)C2(C)CCN2C(=O)CCc2ccc(Cl)cc2Cl)cc1 (stereo unspecified)	none
C#CC(=O)N(c1ccc(OC)c(OC)c1)C(C(=O)NC1CCCC1)c1cccs1 (stereo unspecified)	PGC1a acetyl inh 103, Ecoli rRNA inh -28 (no result: DENV2 CPE rescue)
O=C(O)c1cc(S(=O)(=O)N2CCN(S(=O)(=O)c3ccccc3)CC2)ccc1Cl	none
C[C@@H]1CN([C@H](C)CO)C(=O)c2cc(NC(=O)Nc3ccc(C(F)(F)F)cc3)ccc2O[C@@H](C)CCCCO[C@H]1CN(C)S(=O)(=O)c1ccc(Cl)cc1	none (no result: CaV13 ICDI inh, ERAP1 HTS inh)
CCCN1C[C@@H](C)[C@@H](OC)CN(C)C(=O)c2ccc(NC(=O)C3CC3)cc2OC[C@@H]1C	none (no result: CaV13 ICDI inh)
CC(=O)Nc1ccc(S(=O)(=O)N(CC(=O)Nc2cc(C)on2)Cc2ccc(F)cc2)cc1	Ecoli rRNA inh -24.2 (no result: PGC1a acetyl inh, ERAP1 HTS inh)
CCC1(C)Cc2ccccc2-c2nc(SC)[nH]c(=O)c21 (stereo unspecified)	GSIS activator 60 (no result: PGC1a acetyl inh)
c1ccc(-c2[nH]ncc2CN2CCN(Cc3ccc4c(c3)OCO4)CC2)cc1	Ecoli rRNA inh -47
Cc1ccc(-c2ccc([C@H]3[C@@H](CO)N4CCCCN(S(=O)(=O)c5ccccc5C)C[C@@H]34)cc2)cc1	none (no result: CaV13 ICDI inh)
O=C(Nc1cc(F)ccc1F)N1CCCCN2[C@H](CO)[C@H](c3ccc(-c4cccnc4)cc3)[C@@H]2C1	none (no result: CaV13 ICDI inh, ERAP1 HTS inh)
O=C(C[C@@H]1CC[C@H]2[C@@H](COC[C@@H](O)CN2Cc2nccs2)O1)NCc1ccccc1Cl	none (no result: CaV13 ICDI inh, ERAP1 HTS inh)
C[C@@H]1CCCCO[C@@H](CN(C)Cc2ccc(Cl)c(Cl)c2)[C@@H](C)CN([C@H](C)CO)C(=O)c2cc(NC(=O)C3CCCCC3)ccc2O1	none (no result: CaV13 ICDI inh)
COc1ccccc1C(=O)NCC(=O)OCC(=O)Nc1cccc(S(=O)(=O)N(C)C)c1	none
C=C(C)C(=O)Nc1nnc(-c2cccs2)s1	GSIS activator 118.5 (no result: PGC1a acetyl inh, DENV2 CPE rescue, Ecoli rRNA inh, ERAP1 HTS inh)
CCCC(=O)N1CC2(C1)CN(C(=O)COC)[C@H](CO)c1c2c2ccc(OC)cc2n1C	none (no result: CaV13 ICDI inh, ERAP1 HTS inh)
C[C@H]1CCC/C=C/[C@@H]2C[C@H](O)C[C@H]2[C@H](O)[C@H](S(=O)c2ccc(O)cc2)CC(=O)O1 (stereo partly specified)	PGC1a acetyl inh 66.3, ERAP1 HTS inh 67.1 (no result: GSIS activator)
CC(C)CCn1c2ccccc2c2cc(CC(N)=O)ccc21	DENV2 CPE rescue 28.7 (no result: PGC1a acetyl inh, ERAP1 HTS inh)
CN1C[C@@H]2[C@H](c3ccccc31)[C@H](CO)N2C(=O)CN1CCOCC1	DENV2 CPE rescue 37 (no result: CaV13 ICDI inh)
CCOC(=O)N1CCN(S(=O)(=O)c2ccc3c(c2)CC(C)N3C(C)=O)CC1 (stereo unspecified)	Ecoli rRNA inh -46 (no result: PGC1a acetyl inh)
O=C(NC[C@H]1[C@@H](c2ccccc2)[C@H](CO)N1CC1CCCC1)c1cccnc1	none (no result: CaV13 ICDI inh, ERAP1 HTS inh)
O=C(CC(F)(F)F)N1C[C@H]2[C@@H](c3ccccc31)[C@@H](CO)N2Cc1cccnc1	DENV2 CPE rescue 27 (no result: CaV13 ICDI inh)
CCOC(=O)CSc1nc2c(sc(=S)n2-c2ccccc2)c(=O)[nH]1	none (no result: PGC1a acetyl inh)
CCOC(=O)c1c(C)n(-c2ccc(C)cc2)c2ccc(OCC(O)CN3CCN(C)CC3)cc12 (stereo unspecified)	GSIS activator 122 (no result: PGC1a acetyl inh)
COC(=O)C(=Nc1ccccc1)/C(C(=O)C(=O)N(C)c1ccccc1)=C(\O)c1ccccc1	Ecoli rRNA inh -25.0
COCC(=O)Nc1ccc2c(c1)OC[C@@H](C)N(Cc1cc(F)ccc1F)C[C@@H](C)[C@@H](OC)CN(C)C2=O	DENV2 CPE rescue 31 (no result: CaV13 ICDI inh)
O=C(NN1C(=O)C2C3C=CC(C4CC34)C2C1=O)c1cccc(Br)c1 (stereo unspecified)	Ecoli rRNA inh -25.2 (no result: PGC1a acetyl inh)
COc1ccccc1C(=O)NCCC(=O)N1CCN(C(=O)c2ccco2)CC1	DENV2 CPE rescue inconclusive (no result: PGC1a acetyl inh)
C[C@@H]1CN([C@@H](C)CO)C(=O)Cc2cc(NC(=O)C3CC3)ccc2O[C@H]1CN(C)CC1CC1	none (no result: PGC1a acetyl inh, CaV13 ICDI inh)
C(=N\Nc1nc2ccccc2[nH]1)/c1cccc2cccnc12	Ecoli rRNA inh -53
CCn1nc(C(=O)Nc2cccc(S(=O)(=O)N3CCCC3)c2)c2ccccc2c1=O	Ecoli rRNA inh -27 (no result: PGC1a acetyl inh)
C[C@@H]1CN([C@@H](C)CO)C(=O)Cc2cc(NC(=O)Nc3cccc4ccccc34)ccc2O[C@@H]1CN(C)C(=O)Nc1cccc2ccccc12	none (no result: CaV13 ICDI inh)
OC(CNCCC1C=Nc2ccccc21)Cn1c2ccc(Cl)cc2c2cc(Cl)ccc21 (stereo unspecified)	GSIS activator 647.4 (no result: PGC1a acetyl inh, DENV2 CPE rescue, Ecoli rRNA inh, ERAP1 HTS inh)
COc1cccc(-c2ccc([C@@H]3[C@@H](CO)N4CCCCN(C(=O)c5ccc(F)cc5)C[C@H]34)cc2)c1	DENV2 CPE rescue 43 (no result: CaV13 ICDI inh)
CCN(CC)S(=O)(=O)c1ccc(N2CCCC2)c(NC(=O)Cc2ccc(OC)cc2)c1	Ecoli rRNA inh -33.9
COc1ccccc1NC(=O)N[C@@H]1CC[C@@H](CCNS(=O)(=O)c2ccc(Cl)cc2)O[C@@H]1CO	none (no result: CaV13 ICDI inh)
O=S(=O)(c1cccc(F)c1)N1[C@@H]2CNC[C@H]1C2c1ccc(-c2ccccc2)cc1 (stereo partly specified)	none (no result: CaV13 ICDI inh)
COc1ccccc1S(=O)(=O)Nc1cc(S(=O)(=O)N2CCCCC2)ccc1N1CCOCC1	Ecoli rRNA inh -28
O=C(/C=C/c1cccc(F)c1)Nc1cc(S(=O)(=O)N2CCOCC2)ccc1Cl	Ecoli rRNA inh -17 (no result: GSIS activator)
COc1ccc(-c2cnc3c(c2)C(=O)N([C@@H](C)CO)C[C@@H](C)[C@@H](CN(C)C(=O)NC2CCCC2)O3)cc1	none (no result: CaV13 ICDI inh)
Cc1noc(C)c1NC(=O)N(C)C[C@H]1Oc2c(NC(=O)c3ccc(-c4nccs4)cc3)cccc2C(=O)N([C@@H](C)CO)C[C@H]1C	DENV2 CPE rescue 24 (no result: CaV13 ICDI inh)
Cc1ccc(NC(=O)CN(C)C(=O)c2ccccc2OCc2c(C)noc2C)cc1	none
COc1ccc(-c2csc3nc(-c4ccccc4OC)oc(=O)c23)cc1	Ecoli rRNA inh -20
Fc1cccc(CN2C[C@@H]3N[C@H](C2)C3c2ccc(-c3ccccc3)cc2)c1 (stereo partly specified)	PGC1a acetyl inh 96.9! (no result: CaV13 ICDI inh)
CCOC(=O)c1oc2cc(O)cc(C)c2c1C	GSIS activator 40.0
C/C=C/c1ccc([C@H]2[C@@H](CO)N3CCCCN(C(=O)Nc4ccc(OC)cc4)C[C@@H]23)cc1	DENV2 CPE rescue 30 (no result: CaV13 ICDI inh)
O=S(=O)(c1cccs1)N1CCCCN2[C@H](CO)[C@H](c3ccc(Br)cc3)[C@H]2C1	DENV2 CPE rescue 38 (no result: CaV13 ICDI inh)
O=C(c1ccccn1)N1C[C@@H]2[C@H](c3ccccc31)[C@H](CO)N2C(=O)Nc1ccccc1	none (no result: CaV13 ICDI inh)
